Source: PubChem
SW480 rereplic: A quantitative high throughput screen for small molecules that induce DNA re-replication in SW480 colon adenocarcinoma cells; SW480 DNA re-replication, Hoechst DNA content imaging, 48 h; Potency, µM (titrated, usually from 46.1 µM), without a hit: top-dose re-replication activation, hits mostly activators; actives 1.8% (n = 340,000); note: % of control where 0% means no effect; nearly all actives have a fitted effect of over 55% in size
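DNA re-replication was detected as more nuclei of elevated Hoechst intensity after 48 hr exposure to compound (23 nL pinned per well of 250 cells).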
KB-3-1 tox: qHTS assay for MDR1-selective chemotherapeutics: Primary screen using the parental adenocarcinoma cell KB-3-1; KB-3-1 viability, CellTiter-Glo ATP luminescence, 72 h; Potency, µM (top dose mostly 46.1 µM), most hits filed as cytotoxic; actives 1.4% (n = 400,000); note: % is set by controls: 0 for no effect and ±100 for the full control effect; nearly all actives have a fitted effect of over 60% in size
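Cells are dispensed, compounds pinned in, plates held at 37 °C for 72 h, then CellTiter-Glo is added and luminescence read after 10 minutes. Cell line: parental KB-3-1 in phenol-red-free DMEM, 10% FBS.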
MCF10A rerep: A quantitative high throughput screen for small molecules that induce DNA re-replication in MCF 10a normal breast cells. MCF 10A DNA re-replication, Hoechst nuclear intensity, 48 h. Potency, µM (doses to about 46.1 µM), inactives show top-dose activity, positive = re-replication, actives largely listed as activators. actives 2.9% (n = 350,000); note: % of control where 0% means no effect; nearly all actives have a fitted effect of over 50% in size
KB-V1 MDR tox: qHTS assay for MDR1-selective chemotherapeutics: Primary screen using the drug-selected MDR subline cells KB-V1; actives 3.4% (n = 400,000); AID 1347076, 2019; Potency, µM (titrated, usually from 46.1 µM), hits mostly cytotoxic; KB-V1 MDR cells viability, CellTiter-Glo, 72 h; note: % is set by controls: 0 for no effect and ±100 for the full control effect; nearly all actives have a fitted effect of over 60% in size
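Compound-treated KB-V1 multidrug-resistant cells, 72 h, 37 degrees C; viability by CellTiter-Glo. Fitted qHTS curves give the values.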
ELG1 DNA repair: qHTS screen for small molecules that inhibit ELG1-dependent DNA repair in human embryonic kidney (HEK293T) cells expressing luciferase-tagged ELG1; HEK293T ELG1-luciferase reporter, luminescence, 16 h; DNA damage induced by 5-fluorouridine; Potency, µM (top dose mostly 46.1 µM), inactives show top-dose activity change, negative = inhibition, most hits filed as inhibitors; actives 2.3% (n = 330,000); AID 504467, 2011; note: % is set by controls: 0 for no effect and ±100 for the full control effect; nearly all actives have a fitted effect of over 55% in size
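5-Fluorouridine DNA damage + compound/DMSO, 2,000 cells/well, 16 h, 37 °C/5% CO2. ONE-Glo, 30 min RT, luminescence. Readout = decrease in reporter signal.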
The depositor's hits bear a star; i = inactive; ? = inconclusive; nt = no result given. Hits are enriched below; roughly 8.1% of the tested compounds scored in any of these assays. Calls come from the whole dose curve; as a rule, active = well fitted curve in the direction sought with a large enough effect; inconclusive = small, poorly fitted or top-dose-only effect, or another doubt; inactive = no such curve, though single readings can be large; an effect the other way counts as inactive or inconclusive. Potency is the fitted concentration of half-maximal effect.

SMILES | SW480 rereplic | KB-3-1 tox | MCF10A rerep | KB-V1 MDR tox | ELG1 DNA repair
CSc1nc2ccc3nc(NC(=O)c4cccs4)sc3c2s1 | 12% | i | 6% | ? | ?
CC1CCCN(C(=O)C2CCC(CNc3c(N4CCCCC4)c(=O)c3=O)CC2)C1 (centres undefined) | -6% | i | 0% | i | -3%
CC1(C(=O)Nc2cccc(Oc3ccccc3)c2)Cc2c(-c3ccc4c(c3)OCO4)ccnc2O1 (centres undefined) | nt | 4.6µM* | nt | 5.8µM* | nt
CC1=CC(C)C(/C=N/N=C(N)N)C(C)C1 (centres undefined) | ? | ? | ? | i | 5.8µM*
O=C(OCc1nnc(-c2ccc(Cl)cc2)o1)c1ccc(O)cc1 | -1% | i | 11% | i | ?
N/C(=N\OC(=O)CCCOc1ccccc1)c1ccc([N+](=O)[O-])cc1 | 4% | i | -5% | ? | 3%
CCc1noc(C)c1C(=O)N1CCN(S(=O)(=O)c2ccc(C)cc2C)CC1 | 0% | i | 10% | i | -8%
CC(=O)CC1OC(=O)C(Br)=C1NCc1ccccc1 (centres undefined) | ? | i | 2.6µM* | i | ?
COCCNC(=O)c1cccc(OC2CCN(C(C)COc3ccccc3)CC2)c1 (centres undefined) | -34% | i | 1.8µM* | i | 13%
Cc1ccc([C@H]2C[C@H](n3cc(COC(=O)c4ccccc4)nn3)[C@@H](O)CN2Cc2cccs2)cc1 | nt | i | nt | i | nt
C#CCN1C(=O)C(O)(CC(=O)c2ccc(OC)c(OC)c2)c2ccccc21 (centres undefined) | ? | ? | ? | 18µM* | -11%
CSCCC(NS(=O)(=O)c1ccc(Cl)cc1)C(=O)OCc1c(Cl)cccc1Cl (centres undefined) | ? | ? | 16µM* | 7.3µM* | -23%
Cc1ccc(NC(=O)CCCCCN2C(=O)[C@@H]3Cc4ccccc4CN3C2=O)c(C)c1 | ? | i | 9% | i | -27%
O=C(NCc1ccco1)c1ccc2c(c1)N(Cc1ccccc1)C(=O)CS2 | 2% | i | -6% | 5.8µM* | ?
COc1cc(/C=C/c2ccc3cccc(OC)c3n2)c(O)c([N+](=O)[O-])c1 | -1% | ? | 4% | i | 1%
O=C(/C=C/[C@H]1O[C@@H](n2ccc(=O)[nH]c2=O)[C@H](O)[C@@H]1O)NCc1cccs1 | nt | i | nt | i | nt
CC(=O)NCCNC(=O)C1Cc2c(-c3ccccc3Oc3ccccc3)ccnc2O1 (centres undefined) | nt | i | nt | i | nt
Cc1ccc(S(=O)(=O)N(c2cccc(C(F)(F)F)c2)C2C=CS(=O)(=O)C2)cc1 (centres undefined) | ? | i | 23µM* | i | 1%
CCCOC(=O)CSc1ncnc2sc3c(c12)CCC(C)C3 (centres undefined) | nt | i | nt | ? | nt
Cc1ccccc1Nc1nc(Cl)c(C=O)s1 | -4% | i | 1% | ? | -12%
Cc1c(C(=O)Nc2ccc3c(c2)OCCO3)sc2ncnc(N3CCCCC3C)c12 (centres undefined) | -20% | 18µM* | ? | ? | ?
Cc1ccccc1NC(=O)N1CCCC(c2nc(-c3ccc(C(C)C)cc3)no2)C1 (centres undefined) | 2% | 18µM* | 15µM* | i | ?
Cc1ccc(Cc2c(C)c(C#N)c3[nH]c4ccccc4n3c2=O)cc1 | -28% | ? | ? | i | 18µM*
CCOC(=O)/C=C/C(=O)Nc1ccc(-c2nnc3n2CCCCC3)cc1 | 26% | i | ? | i | 0%
COc1ccc(CCNC(=O)CN(CCc2ccccc2)S(C)(=O)=O)cc1 | 0% | i | 8% | ? | -7%
SMILES | SW480 rereplic | KB-3-1 tox | MCF10A rerep | KB-V1 MDR tox | ELG1 DNA repair
O=C(Cc1ccccc1)N/N=C/c1cc(Br)cc(Br)c1O | 4.1µM* | ? | 7.3µM* | i | 6.5µM*
CCC(C(=O)NC1CCCC1)N(C(=O)Cn1nnc(-c2ccc(C)o2)n1)c1ccc(OC)cc1 (centres undefined) | ? | i | 23% | ? | -1%
O=C(O)c1cc(-c2cccs2)nn1-c1cccc(Cl)c1 | 3% | i | -2% | i | ?
CCCCN(c1ccccc1)c1ncnc(N)c1[N+](=O)[O-] | -7% | i | -6% | i | 2.6µM*
CCOC(=O)C1=C(C)N=c2s/c(=C/c3ccccc3)c(=O)n2C1c1ccc(OC)c(OC)c1 (centres undefined) | -1% | i | 2% | ? | 12%
Cc1ccccc1N1C(=O)c2cccc3cccc(c23)C1=O | ? | i | 5% | i | 2%
CN1C(=S)SC(N(O)C(=O)Nc2ccc(Cl)c(Cl)c2)C1(C)C (centres undefined) | 0% | ? | ? | 18µM* | ?
CCCCc1c(-c2ccccc2OC)ncn1C1CCCC1 | nt | 18µM* | nt | 13µM* | nt
NC(=S)N/N=C/c1c(O)ccc2ccccc12 | ? | 1.6µM* | ? | ? | 13µM*
c1ccc(-c2nnc(-c3c[nH]c4ccccc34)nc2-c2ccccc2)cc1 | -3% | i | 4% | i | 23µM*
Cc1ccc(C(=O)N2CCN(c3ccc(NC(=S)NC(=O)Cc4ccccc4)cc3)CC2)cc1 | -3% | i | ? | i | 0%
O=S(=O)(Nc1ccccc1F)c1ccc(Cl)nc1 | 3% | i | 1% | i | 11%
CS(=O)(=O)N1N=C(c2ccc3nccnc3c2)CC1c1ccccc1 (centres undefined) | -7% | i | 12% | ? | 13%
O=C(Nc1nc2cc3c(cc2s1)OCO3)C1=COCCO1 | 16µM* | 6.5µM* | ? | i | ?
Cc1cc(=O)n(CC(=O)NC2CC2)c2c1c(C)nn2-c1ccccc1 | -8% | i | 8% | i | 14%
O=[N+]([O-])c1ccc(NN=Cc2ccccc2O)nc1 | 2.6µM* | i | ? | i | nt
CC1CC(C)CN(c2oc(-c3ccco3)nc2C#N)C1 (centres undefined) | 1% | i | ? | 21µM* | 5%
Cc1ccc(OCCCC(=O)Nc2sc3c(c2C(N)=O)CCCC3)cc1 | nt | i | nt | i | nt
Cc1[nH]nc(C(=O)NN=Cc2ccccc2Cl)c1N=NN(C)C | 15µM* | i | 16µM* | i | nt
COC(=O)c1cccc(S(=O)(=O)N(Cc2ccco2)Cc2cc3cc(OC)c(OC)cc3[nH]c2=O)c1 | 0% | i | 3% | i | 23µM*
CCn1cc(CCC(=O)NCCc2ccccc2)c2ccccc21 | -4% | i | 6% | i | 5%
COc1cccc(NC(=O)c2cnc(SC)nc2)c1 | 1% | i | -13% | i | 9%
